Among the test systems are NCI-H23 lung; NCI-H226 lung; NCI-H322M lung; HOP-62 NSCLC; NCI-H460 lung; NCI-H522 lung; A549/ATCC NSCLC; 786-0 renal; COLO 205 colon.
Common to all, as to assay: NCI-60 one-dose screen, 48 h (100 = growth as untreated, 0 = no growth, -100 = all killed)
Common to all, as to conditions: 10 µM unless noted

Data on 15 compounds can be found in PubChem BioAssay (NCI).

The structures appear in SMILES notation. Compounds without any hit were thinned out: in the full panel of roughly 83,000, 20% have a hit.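 48-hour exposure, single concentration, 96-well plates; percent growth endpoint where 0 means no net growth. Active: below 10.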 Values without a mark were called inactive. Active and inactive are the calls of the source.

As for `CC1=C(O)C(=O)CC1`, the growth in the experiment with NCI-H23 lung was 96.3%; in the experiment with NCI-H226 lung, 100%; with NCI-H322M lung, 103%; in the experiment on HOP-62 NSCLC it was 120%; in the experiment on NCI-H460 lung, 109%; with NCI-H522 lung, 115%. In addition, the growth in the experiment on A549/ATCC NSCLC is 88.8%; with 786-0 renal, 105%; with COLO 205 colon, 116%.

In the case of `Clc1ccccc1CNc1c2ccccc2nc2ccccc12`, the growth in the experiment on NCI-H23 lung was 21.6%; with NCI-H226 lung it was 38.9%; in the experiment with NCI-H322M lung it was 27%; with HOP-62 NSCLC, 40.9%; in the experiment with NCI-H460 lung it was 8.83% (active); with NCI-H522 lung it was 28.5%. For the same compound, the growth in the experiment with A549/ATCC NSCLC was 19.2%; in the experiment with 786-0 renal, 24.5%; with COLO 205 colon it was 0.525% (active).

For `O=C(c1ccccc1)C(CCc1ccccn1)CCc1ccccn1`, the growth with NCI-H23 lung was 106%; in the experiment with NCI-H226 lung, 104%; in the experiment with NCI-H322M lung, 117%; in the experiment on HOP-62 NSCLC it was 93.1%; with NCI-H460 lung, 110%; in the experiment with NCI-H522 lung, 89.5%. Moreover, the values for the growth in the experiment on A549/ATCC NSCLC, in the experiment on 786-0 renal and with COLO 205 colon were 98.3%, 98.4% and 105%, respectively.

In the case of `CCN(CC)c1ccc2c(cc1=O)[C@@H](NC(C)=O)CCc1cc(OC)c(OC)c(OC)c1-2`, the growth in the experiment on NCI-H23 lung is 49.5%; in the experiment with NCI-H226 lung it was 51%; in the experiment on NCI-H322M lung, 30.9%; with HOP-62 NSCLC it was 30.9%; with NCI-H460 lung, 3.44% (active); with NCI-H522 lung, -38.8% (active). Further, the growth in the experiment with A549/ATCC NSCLC is 13.2%; in the experiment with 786-0 renal it was 15.6%; with COLO 205 colon, -62.8% (active).

For the compound `O=C(/C=C/c1ccco1)c1ccccc1O`, the growth was 93.5% in the experiment on NCI-H23 lung; 99.6% in the experiment with NCI-H226 lung; 105% with NCI-H322M lung; 109% in the experiment with HOP-62 NSCLC; 108% in the experiment on NCI-H460 lung; 88.3% in the experiment on NCI-H522 lung. For the same compound, the growth in the experiment with A549/ATCC NSCLC is 101%; in the experiment on 786-0 renal it was 96.8%; with COLO 205 colon it was 119%.

Turning to `C=CCOc1ccc2c(C)cc(=O)oc2c1`, the growth in the experiment with NCI-H23 lung was 102%; in the experiment on NCI-H226 lung it was 109%; in the experiment on NCI-H322M lung, 126%; in the experiment with HOP-62 NSCLC it was 112%; with NCI-H460 lung, 99.6%; in the experiment on NCI-H522 lung, 93.3%. For the same compound, the growth was 89.6% in the experiment on A549/ATCC NSCLC, 109% in the experiment with 786-0 renal and 138% with COLO 205 colon.

As to `CCc1c(C)c2ccc(O)c(-c3cc(-c4ccccc4)c(C#N)c(=O)[nH]3)c2oc1=O`, the growth in the experiment with NCI-H23 lung was 89%; in the experiment on NCI-H226 lung it was 83.8%; in the experiment on NCI-H322M lung, 95%; in the experiment with HOP-62 NSCLC, 89.4%; in the experiment on NCI-H460 lung, 112%; in the experiment with NCI-H522 lung, 109%. For the same compound, the growth is 90% with A549/ATCC NSCLC, 105% in the experiment on 786-0 renal and 115% in the experiment on COLO 205 colon.

As for `Cc1csc(N/N=C/c2ccncc2)n1`, the growth in the experiment on NCI-H23 lung is 100%; in the experiment with NCI-H226 lung it was 95.9%; with NCI-H322M lung, 109%; in the experiment with HOP-62 NSCLC, 99.1%; in the experiment on NCI-H460 lung it was 101%; in the experiment on NCI-H522 lung, 72.9%. Further, the growth in the experiment with A549/ATCC NSCLC is 68.8%; in the experiment on 786-0 renal, 88.4%; with COLO 205 colon it was 107%.

Consider `CN(C)CCCN1c2ccccc2CCc2ccccc21`, for which the growth was 129% with NCI-H23 lung; 104% in the experiment on NCI-H226 lung; 108% with NCI-H322M lung; 82.2% in the experiment with HOP-62 NSCLC; 113% in the experiment on NCI-H460 lung; 88.2% with NCI-H522 lung. Moreover, the growth in the experiment on A549/ATCC NSCLC was 95.8%; with 786-0 renal, 95.7%; with COLO 205 colon, 78%.

Regarding `CNC(=O)c1c(NC(=O)c2cccc(C(F)(F)F)c2)sc2c1CCC(=O)C2`, the growth is -1.79% (active) in the experiment on NCI-H23 lung; 1.92% (active) in the experiment on NCI-H226 lung; 15.4% with NCI-H322M lung; 13.6% in the experiment on HOP-62 NSCLC; 10% in the experiment on NCI-H460 lung; -28.3% (active) with NCI-H522 lung. The growth in the experiment on A549/ATCC NSCLC was 13.6%; in the experiment on 786-0 renal it was 13.3%; in the experiment on COLO 205 colon, -31.7% (active).

Consider `CCOC(=O)N1C2CCC(C2)N1C(=O)OCC`, for which the growth with NCI-H23 lung is 104%; in the experiment with NCI-H226 lung, 91.9%; in the experiment on NCI-H322M lung it was 115%; in the experiment with HOP-62 NSCLC, 108%; in the experiment with NCI-H460 lung, 108%; with NCI-H522 lung it was 91.5%. In addition, the growth with A549/ATCC NSCLC is 107%; with 786-0 renal, 101%; in the experiment on COLO 205 colon it was 110%.

On to `COc1cc(C2CC(c3ccc(Cl)cc3)=NN2C(C)=O)ccc1Oc1nc2c(c(=O)n(C)c(=O)n2C)n1C` (stereo not given), for which the growth with NCI-H23 lung was 84.2%; in the experiment with NCI-H226 lung, 76.8%; with NCI-H322M lung, 72.9%; in the experiment with HOP-62 NSCLC, 98.7%; in the experiment with NCI-H460 lung, 88.1%; with NCI-H522 lung it was 92.5%. In addition, the growth in the experiment with A549/ATCC NSCLC was 59.7%; in the experiment with 786-0 renal, 111%; in the experiment with COLO 205 colon it was 102%.

For `C#CCNc1nc(NCCNC(=O)CCl)nc(N(C)CCCCc2ccccc2)n1`, the growth in the experiment with NCI-H23 lung was 84.7%; with NCI-H226 lung, 71%; in the experiment on NCI-H322M lung, 96.4%; with HOP-62 NSCLC, 94.3%; in the experiment with NCI-H460 lung, 107%; in the experiment on NCI-H522 lung it was 25.4%. Moreover, the growth is 119% in the experiment on A549/ATCC NSCLC, 97.5% in the experiment with 786-0 renal and 91.2% in the experiment on COLO 205 colon.

For the compound `CCN(CC)CCCC(C)Nc1ccnc2ccc(Oc3ccccc3)cc12` (stereo not given), the growth with NCI-H23 lung was 90.6%; in the experiment on NCI-H226 lung, 120%; in the experiment on NCI-H322M lung, 72%; with HOP-62 NSCLC it was 86.6%; with NCI-H460 lung, 95.2%; with NCI-H522 lung, 36.2%. Further, the growth is 81.6% in the experiment on A549/ATCC NSCLC, 72.3% in the experiment on 786-0 renal and 41.4% with COLO 205 colon.

Turning to `O=C1/C=C/[C@@H](O)[C@@H]2C[C@@H](O)C[C@H]2/C=C/CCC[C@H]([C@@H](O)CO)O1`, the growth in the experiment on NCI-H23 lung is 93%; with NCI-H226 lung it was 106%; in the experiment on NCI-H322M lung it was 91.9%; in the experiment on HOP-62 NSCLC, 108%; with NCI-H460 lung it was 115%; in the experiment on NCI-H522 lung, 92.8%. Further, the growth in the experiment with A549/ATCC NSCLC is 96.1%; in the experiment with 786-0 renal, 50.3%; in the experiment on COLO 205 colon, 94.3%.
